# Assay results as given in PubChem BioAssay.
# The source made the active and inactive calls.
# Tests used:
# [1] = tested on: Human papillomavirus type 1a protein E7 (residues 44-93); assay: small molecules binding HPV E7 44-93 – biochemical, small-molecule microarray, residues 44-93, 635 nm fluorescence, primary screen (AID 1108); conditions: fluorescence 635 nm, higher = more signal;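 further: E7 fragment applied at 1 µg/mL in TBST for 1 h at 4 C; score combines spot fluorescence with its signal to noise ratio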
# [2] = hepatitis C replication reporter changes, two-sided – Huh7 cells, luciferase reporter, HCV replication inhibitor project, primary screen (AID 1109); conditions: Huh7 HCV replicon luciferase reporter, 48 h; higher = more signal;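 further: huh7 hepatoma cells harbouring a luciferase neomycin HCV replicon reporter; luciferase luminescence as measure of HCV replicon replication; test concentration not given here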
# [3] = target: Left-right determination factor 2 (Homo sapiens) (UniProt O00292); assay: small molecules binding LEFTY2 protein – biochemical, small-molecule microarray, 635 nm fluorescence scan, primary screen (AID 1110); conditions: higher = more signal
# [4] = target: Calmodulin-1 (Homo sapiens) (UniProt P0DP23); assay: small molecules binding calmodulin-1 with EGTA – biochemical, small-molecule microarray, Cy5-labelled CALM1, profiling panel (AID 1111); conditions: Cy5-CALM1 binding fluorescence, higher = more signal;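 further: labelled calmodulin applied in Tris saline Tween buffer holding calcium plus EGTA and DTT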
# [5] = target: Calmodulin-1 (Homo sapiens) (UniProt P0DP23); assay: small molecules binding Ca-loaded calmodulin-1 – biochemical, small-molecule microarray, Cy5-labelled CALM1, plus calcium, artefact control for SMM control-protein annotation, profiling panel (AID 1112); conditions: Cy5-CALM1 binding fluorescence, higher = more signal;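 further: score merges spot fluorescence with signal to noise from triplicate slides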
# [6] = probe aWnt5a binding to arrayed compounds – biochemical, biotinylated probe, 635/667 nm fluorescence, primary screen (AID 1113); conditions: small-molecule microarray, higher = more signal;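 further: score merges 667 nm fluorescence intensity with signal-to-noise per printed feature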
# [7] = probe aShh binding to arrayed compounds – biochemical, biotinylated probe, 635/667 nm fluorescence, primary screen (AID 1114); conditions: small-molecule microarray, higher = more signal;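 further: probe is biotin-labelled aShh protein from a stem cell growth factor screen; measures binding of labelled protein to compounds printed on the slide; score merges feature fluorescence at 667 nm with signal-to-noise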
# [8] = probe aNog binding to arrayed compounds – biochemical, biotinylated probe, 635/667 nm fluorescence, primary screen (AID 1115); conditions: small-molecule microarray, higher = more signal;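 further: probe is biotinylated aNog protein used at 0.15 µg/mL for 1 h at 4 C; z-score combines 667 nm fluorescence of each spot with its signal to noise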
# [9] = target: Torsin-1A-interacting protein 1 (Homo sapiens) (UniProt Q5JTV8); assay: compound microarray binding of lysate hLAP1 – cell lysate, small-molecule microarray, COS7 lysate, 635/667 nm fluorescence, primary screen (AID 1116); conditions: 635 nm fluorescence, higher = more signal
# [10] = target: Alpha-bungarotoxin (Bungarus multicinctus) (UniProt P60615); assay: compounds binding labelled alpha-BTX control protein – biochemical, small-molecule microarray, Alexa647 label, 635/667 nm fluorescence, artefact control for SMM control protein annotation, profiling panel (AID 1117); conditions: alpha-BTX-A647 binding fluorescence, higher = more signal
# [11] = target: Albumin (Bos taurus) (UniProt P02769); assay: compounds binding labelled BSA control protein – biochemical, small-molecule microarray, Alexa647 label, 635/667 nm fluorescence, artefact control for SMM control protein annotation, profiling panel (AID 1118); conditions: BSA-A647 binding, fluorescence 635 nm, higher = more signal;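 further: score merges 667 nm emission intensity and signal-to-noise per printed compound spot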
# [12] = probe aXIP binding to arrayed compounds – biochemical, NeuroSMM set, 635/667 nm fluorescence, primary screen (AID 1119); conditions: small-molecule microarray, higher = more signal, called active from +8 up or from −8 down;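 further: probe is the protein aXip251-270 applied at 1 µg/mL to compound-printed slides; binding of probe to printed compounds measured as 667 nm fluorescence plus signal to noise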
# [13] = probe aNOTCH3 binding on compound microarray – biochemical, small-molecule microarray, 635/667 nm fluorescence, primary screen (AID 1120); conditions: higher = more signal;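 further: probe is a biotin-tagged antibody raised against NOTCH3 rather than NOTCH3 protein; score merges spot fluorescence near 667 nm with spot signal to noise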
# [14] = probe aNOTCH2 binding on compound microarray – biochemical, small-molecule microarray, 635/667 nm fluorescence, primary screen (AID 1121); conditions: higher = more signal;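 further: score merges feature fluorescence read at 667 nm with its signal to noise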
# [15] = target: Carbonic anhydrase 2 (Homo sapiens) (UniProt P00918); assay: compounds binding carbonic anhydrase 2 – biochemical, small-molecule microarray, Alexa647-labelled CAII, profiling panel (AID 1122); conditions: CAII-A647 binding fluorescence, higher = more signal
# [16] = COS7 lysate on small-molecule microarray, probe aHis, 635 nm (AID 1123); conditions: COS7 cell lysate, fluorescence, higher = more signal;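 further: z-score combines 667nm fluorescence intensity with signal-to-noise per printed compound spot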
# [17] = probe aLAP1 signal on lysate-treated microarray – cell lysate, small-molecule microarray, COS7 lysate, primary screen (AID 1124); conditions: probe aLAP1, fluorescence, higher = more signal;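 further: lysate comes from COS7 cells expressing LAP1 and is applied at 0.3 µg/mL; score merges spot fluorescence near 667 nm with signal-to-noise over triplicate slides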
# [18] = tested on: Sam68 (KHDRBS1); assay: compounds binding KHDRBS1 protein – biochemical, small-molecule microarray, 635 nm fluorescence, primary screen (AID 1125); conditions: higher = more signal;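 further: score merges 667 nm channel intensity with signal to noise over triplicate slides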
# [19] = tested on: Chordin-like protein 2 (CHRDL2); assay: compounds binding chordin-like 2 – biochemical, small-molecule microarray, 635 nm fluorescence, primary screen (AID 1126); conditions: fluorescence 635 nm, higher = more signal;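 further: printed compound slides probed with Chrdl2 protein at 4 µg/mL for 1 h at 4 C; score merges 667 nm emission intensity with signal to noise over three replicate slides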
# [20] = target: Concanavalin-A (Canavalia ensiformis) (UniProt P02866); assay: compounds binding concanavalin A lectin – biochemical, small-molecule microarray, Alexa647 label, 635 nm, artefact control for SMM control protein annotation, primary screen (AID 1127); conditions: ConA-A647 binding fluorescence, higher = more signal;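 further: z combines 667 nm emission intensity with signal-to-noise across three replicate slides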
# Chain of Concanavalin-A (Canavalia ensiformis) (P02866 whole entry, looked up): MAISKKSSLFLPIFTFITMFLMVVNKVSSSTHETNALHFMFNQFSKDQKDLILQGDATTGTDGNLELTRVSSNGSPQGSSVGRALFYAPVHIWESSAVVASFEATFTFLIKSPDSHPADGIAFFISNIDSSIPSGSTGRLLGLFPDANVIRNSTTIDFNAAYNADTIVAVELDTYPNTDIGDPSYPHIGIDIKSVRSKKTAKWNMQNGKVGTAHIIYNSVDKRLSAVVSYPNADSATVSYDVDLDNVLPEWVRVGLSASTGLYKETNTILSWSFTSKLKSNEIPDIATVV
# Chain of Left-right determination factor 2 (Homo sapiens) (O00292 whole entry, looked up): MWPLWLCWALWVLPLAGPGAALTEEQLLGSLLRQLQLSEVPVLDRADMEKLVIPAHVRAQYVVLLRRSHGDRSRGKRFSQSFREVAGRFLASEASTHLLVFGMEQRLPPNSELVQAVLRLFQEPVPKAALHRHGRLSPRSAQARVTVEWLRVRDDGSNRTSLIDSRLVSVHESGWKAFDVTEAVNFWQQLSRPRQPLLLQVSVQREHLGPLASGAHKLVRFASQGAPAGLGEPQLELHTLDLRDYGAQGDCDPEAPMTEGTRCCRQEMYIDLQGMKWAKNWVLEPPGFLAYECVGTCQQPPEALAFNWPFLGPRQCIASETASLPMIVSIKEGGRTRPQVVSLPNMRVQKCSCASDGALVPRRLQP
# Chain of Alpha-bungarotoxin (Bungarus multicinctus) (P60615 whole entry, looked up): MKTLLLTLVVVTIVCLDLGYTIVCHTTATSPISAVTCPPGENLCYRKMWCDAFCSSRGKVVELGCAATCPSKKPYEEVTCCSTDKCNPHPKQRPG
# Chain of Torsin-1A-interacting protein 1 (Homo sapiens) (Q5JTV8 whole entry, looked up): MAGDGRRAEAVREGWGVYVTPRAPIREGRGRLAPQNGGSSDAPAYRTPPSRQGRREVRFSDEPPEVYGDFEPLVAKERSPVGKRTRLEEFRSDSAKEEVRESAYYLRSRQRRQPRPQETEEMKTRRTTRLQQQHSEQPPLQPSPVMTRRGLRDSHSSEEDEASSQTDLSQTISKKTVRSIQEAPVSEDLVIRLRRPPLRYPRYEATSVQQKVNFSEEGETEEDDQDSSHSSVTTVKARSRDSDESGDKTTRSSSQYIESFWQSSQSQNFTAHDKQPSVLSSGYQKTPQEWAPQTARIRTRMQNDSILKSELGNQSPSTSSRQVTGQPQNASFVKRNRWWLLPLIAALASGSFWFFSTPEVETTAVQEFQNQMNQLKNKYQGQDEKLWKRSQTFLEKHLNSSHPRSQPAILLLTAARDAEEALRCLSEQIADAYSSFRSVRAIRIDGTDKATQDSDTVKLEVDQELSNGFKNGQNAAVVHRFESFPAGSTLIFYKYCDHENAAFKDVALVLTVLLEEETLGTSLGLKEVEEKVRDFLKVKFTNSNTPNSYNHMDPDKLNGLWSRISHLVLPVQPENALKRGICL
# Chain of Albumin (Bos taurus) (P02769 whole entry, looked up): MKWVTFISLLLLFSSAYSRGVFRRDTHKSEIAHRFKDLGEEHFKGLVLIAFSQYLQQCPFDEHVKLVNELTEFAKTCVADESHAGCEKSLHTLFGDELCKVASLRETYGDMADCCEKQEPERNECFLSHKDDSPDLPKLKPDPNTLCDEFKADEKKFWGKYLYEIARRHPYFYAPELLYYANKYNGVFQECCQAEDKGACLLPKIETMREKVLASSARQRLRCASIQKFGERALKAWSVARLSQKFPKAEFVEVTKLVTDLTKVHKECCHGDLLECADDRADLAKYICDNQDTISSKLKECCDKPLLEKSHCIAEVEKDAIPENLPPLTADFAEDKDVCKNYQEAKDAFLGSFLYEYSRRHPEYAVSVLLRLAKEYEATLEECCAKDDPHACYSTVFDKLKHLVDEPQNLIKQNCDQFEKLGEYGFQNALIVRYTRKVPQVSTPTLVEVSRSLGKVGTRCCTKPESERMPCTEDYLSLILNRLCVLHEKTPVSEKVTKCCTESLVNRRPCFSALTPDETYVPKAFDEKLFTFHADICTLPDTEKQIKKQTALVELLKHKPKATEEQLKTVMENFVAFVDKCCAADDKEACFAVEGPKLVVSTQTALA
Compound,composite z-score [1],z-score [2],composite z-score [3],composite z-score [4],composite z-score [5],composite z-score [6],composite z-score [7],composite z-score [8],composite z-score [9],composite z-score [10],composite z-score [11],composite Z-score [12],composite z-score [13],composite z-score [14],composite z-score [15],composite z-score [16],composite z-score [17],composite z-score [18],composite z-score [19],composite z-score [20]
COCCOC(=O)N1C(=O)[C@@]2(c3cc(C#CC4(O)CCCCCC4)ccc31)[C@H](C(N)=O)[C@H]1C(=O)O[C@H](c3ccccc3)[C@H](c3ccccc3)N1[C@@H]2c1ccc(OCCO)cc1,0.688,-2.61,0.73,1.49,0.527,-0.0364,0.407,0.176,0.883,1.61,0.736,0.133 (inactive),0.086,-0.118,0.566,2.58,0.412,1.3,-0.0029,1.17
COCCCNC(=O)[C@]1(Cc2ccccc2N=[N+]=[N-])N=C(c2ccc(OCCCO)cc2)O[C@@H]1c1ccccc1,0.565,-1.69,-0.263,2.24,0.908,-0.118,0.0638,-0.661,1.69,2.32,0.894,0.522 (inactive),0.619,0.308,0.304,2.85,0.536,1.3,-0.586,1.11
COc1cccc(C)c1NC(=O)O[C@H]1[C@H](OC(=O)Nc2ccccc2)[C@@H](OC(=O)Nc2ccccc2)[C@@H](OC)O[C@@H]1CO,1.52,-2.72,0.508,1.13,-0.271,0.0321,0.157,0.0023,2.17,1.31,0.541,-0.376 (inactive),0.163,-0.0811,0.461,2.66,0.665,1.29,0.174,1.08
CC[C@@H](O[Si](C#C[Si](C(C)C)(C(C)C)C(C)C)(C(C)C)C(C)C)c1cn([C@H](CO)Cc2ccccc2)nn1,1.02,-0.126,0.498,0.229,-0.24,-0.148,-0.0769,0.184,0.739,0.167,0.239,0.133 (inactive),-0.0077,-0.0995,0.409,0.398,0.0485,1.09,0.414,0.346
COc1ccc([Si](C)(C)[C@@H]2[C@@H](CC(=O)N(CCO)Cc3ccccc3)O[C@]3(C(=O)N(Cc4cccc(I)c4)c4ccccc43)[C@H]2C)cc1,1.28,-3.82,0.741,2.83,1.21,-0.0425,0.564,0.0051,0.319,0.855,-0.783,0.0089 (inactive),0.0522,-0.0576,0.364,0.763,0.363,1.01,1.12,0.779
CC1CC/C=C\[C@H]2OC34C=CCN(C(C)C)C(=O)[C@H]3N(C(C)CO)C(=O)[C@@H]4C2C(=O)O1 (stereo not given in full),-0.607,-1.43,-0.334,-0.174,-0.824,-0.128,-0.304,-0.0381,0.0726,-0.215,0.702,0.439 (inactive),-0.162,-0.115,0.418,-0.406,-0.108,-0.26,-0.337,-0.0657
C=C(COC)C(=O)CC[C@H](OC(C)=O)c1ccc(CO)o1,-1.05,0.272,0.451,0.44,-1.07,-0.152,-0.0709,-0.273,-0.534,0.706,0.485,4.03 (inactive),-0.0328,-0.14,0.472,-0.273,-0.218,-0.893,0.268,0.753
COc1ccc(CCNC(=O)[C@@]2(C)c3ccccc3C(=O)N(Cc3ccc(OC(F)(F)F)cc3)[C@H]2c2ccc(CO)cc2)cc1,1.06,-1.84,0.243,-0.717,-0.944,0.0148,0.0181,-0.737,0.986,1.04,-0.146,0.431 (inactive),-0.104,-0.163,0.611,1.37,0.687,1.3,0.309,0.781
CC1C2C(CCCO)=CC(C3C(=O)N(C)C(=O)C23)N1Cc1cccc(OC(F)(F)F)c1 (stereo not given),1.47,-0.75,0.101,1.65,0.841,0.0317,0.522,1.64,1.62,1.42,1,-0.0186 (inactive),0.126,0.0083,0.854,2.43,0.267,1.29,-0.262,0.96
CCOC(=O)C[C@H]1[C@H](OC(=O)c2cc3ccccc3oc2=O)[C@@H](NC(=O)Cc2ccc(OC)cc2)c2cc(OCCCO)ccc2N1C(=O)Cc1ccc(OC)cc1,0.351,-1.73,0.594,-0.326,-0.54,-0.096,-0.145,-0.0428,0.0475,0.329,0.112,0.594 (inactive),0.0522,-0.162,0.709,0.638,-0.0915,0.23,0.441,0.817
O=C1C[C@@](C(=O)NCC(F)(F)F)(c2ccc([N+](=O)[O-])cc2)[C@@H](c2ccc(CO)cc2I)N1CC12CC3CC(CC(C3)C1)C2,1.31,-3.3,0.0604,0.595,0.149,-0.0843,-0.314,-0.229,0.349,1.23,0.506,0.0839 (inactive),-0.056,-0.13,0.517,1.48,1.15,1.29,-0.0117,1.12
